Cycloheximide cs: counter-screen hit for Shiga toxin inhibitors, cycloheximide | max response, % | cell reporter, cycloheximide protein synthesis inhibition counterscreen | hit rate 12% among 300,000; in the data active = max response mostly above about 13%, no sharp cut-off; inactive = mostly below about 14%; note: read at 38.3 µM for the half of the compounds with a filed dose; 0% is about no effect
Pf growth 48h: P. falciparum growth inhibition at 48 hours (one generation). Potency, µM (series often up to 28.7 µM), without a hit: top-dose activity change, negative = inhibition, actives largely listed as inhibitors. hit rate 5.9% among 310,000. P. falciparum luciferase growth in erythrocytes, 48 h; note: potency is the fitted concentration of half-maximal effect; % is set by controls: 0 for no effect and ±100 for the full control effect
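Growth was read as firefly luciferase luminescence after a 48 h, 37 C, 5% CO2 exposure of compounds to reporter-bearing P. falciparum cultures (0.1% parasitemia, 2% hematocrit final) in Albumax-supplemented RPMI 1640.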
Pf growth 96h: P. falciparum growth inhibition at 96 hours; P. falciparum luciferase reporter growth, 96 h; Potency, µM (top dose mostly 28.7 µM), without a hit: at the highest dose activity change, negative = inhibition, usual class: inhibitors; hit rate 6.9% among 320,000; note: potency is the fitted concentration of half-maximal effect; % is set by controls: 0 for no effect and ±100 for the full control effect
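Two parasite generations (96 h, 37 C, 5% CO2) of compound exposure in infected erythrocytes (0.05% parasitemia, 2% hematocrit). Luciferase-reporter P. falciparum; decreased luminescence indicates inhibited growth, aimed at apicoplast-acting delayed death.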
Shiga inhibitor: Shiga toxin inhibition. Vero cells, Shiga toxin protein synthesis inhibition reporter. inhibition, % at 38.7 µM. AID 2315. hit rate 9.2% among 290,000; in the data active = inhibition mostly above about 28%, no sharp cut-off; inactive = mostly below about 43%; note: 0% is about no effect
* = called active by the depositor; ? = inconclusive; nt = no result shown; + = active, no number. Only some compounds are listed: those with a hit (about 21% of all), similar ones and a draw of the others. Unless noted, calls come from the whole dose curve; as a rule, active = well fitted inhibition curve with a large enough effect; inconclusive = small, poorly fitted or top-dose-only effect, or another doubt; inactive = no such curve, though single readings can be large or run the other way.

SMILES	Cycloheximide cs	Pf growth 48h	Pf growth 96h	Shiga inhibitor
O=C(C1CC1)N1CCc2cc(S(=O)(=O)NCc3ccccc3)ccc21	14*	36%	?	6
N#Cc1ccccc1NC(=O)C(=O)NCCCN1CCCC1=O	nt	20%	8%	nt
CC(=O)c1cccc(NC(=O)c2cccc(S(=O)(=O)N(C)C)c2)c1	13*	34%	nt	8
Cc1ccc(CNc2ccc(O)cc2)cc1	24	?	nt	43
O=c1c2cc(N3CCOCC3)ccc2[nH]c(=S)n1CC1CCCO1 (stereo not drawn)	10	18%	-1%	54*
Cc1nc2sc3c(=O)[nH]nnc3c2c(C)c1Br	-5	38%	-2%	1
CCn1ccnc1CN1CCCC(C(=O)c2cc(C)c(OC)c(C)c2)C1 (stereo not drawn)	-2	12µM*	?	14
Cc1ccc(C(=O)O/N=C/c2ccc(N(C)C)cc2)cc1	-3	119%	8%	-1
COc1ccccc1N1CCN(C2CCCN(C(=O)CN3CCCCC3=O)C2)CC1 (stereo not drawn)	-2	-26%	105%	3
Cc1ccc(-c2csc(-c3c[nH]c4ccccc34)n2)c(C)c1	36*	54%	0%	78*
CCN(CC)c1ccc(NC(=O)c2ccc3c(c2)OCO3)c(C)c1	17*	4%	131%	13
COc1cccc(C(=O)NCCS(=O)(=O)NC2CCCC2)c1	nt	-1%	30%	nt
COc1ccc(NC(=S)N(CCc2c(C)[nH]c3ccc(C)cc23)Cc2ccco2)cc1	-2	-10%	?	-14
CC1Cc2cc(S(=O)(=O)NCc3ccccc3)ccc2N1C(=O)C1CCC1 (stereo not drawn)	-2	-5%	?	8
COc1cc(NC(=S)NC(=O)c2cc(C)cc(C)c2)ccc1NC(=O)c1cccs1	7	?	2.9µM*	3
Nc1c2c(nc3ccccc13)N(c1ccccc1)CC2	7	0%	?	7
Cc1ccccc1C(=O)NC(=S)Nc1sc2c(c1C#N)CCCC2	11	9%	31%	2
c1ccc2c(-c3ccncc3)c[nH]c2c1	-2	?	nt	7
COc1ccc(/C=N/n2c(N)c(S(=O)(=O)c3cccs3)c3nc4ccccc4nc32)cc1OC	-2	2.9µM*	nt	-16
O=C(N/C(=C\c1ccco1)C(=O)N1CCCC(CO)C1)c1ccccc1 (stereo not drawn)	1	0%	25%	18
NC(=O)C1CC(=O)N(c2ccc(OCc3ccccc3Cl)cc2)C1 (stereo not drawn)	23*	41%	?	25*
O=C(Oc1ccc(-c2cnc3ccccc3n2)cc1)c1cccc([N+](=O)[O-])c1	26*	94%	31%	41*
CCNc1ccc(C(=O)O)cc1N	32*	11%	90%	61*
Cc1ccc(CNC(=O)c2ccc(Br)o2)cc1	20*	40%	17%	75
COc1cccc(Nc2nc(-c3sc(N)nc3C)cs2)c1	23*	?	nt	+
SMILES	Cycloheximide cs	Pf growth 48h	Pf growth 96h	Shiga inhibitor
COc1ccc(N2CCN(Cc3cc(=O)oc4ccc(C)cc34)CC2)cc1	-1	nt	?	2
O=C(c1ccc(S(=O)(=O)Nc2ccccc2)cc1)N1CCCCCCC1	-3	12%	?	-16
CCCCSc1nc2c(cc1C#N)CCC2	12*	?	?	25
COC(=O)c1ccc(NC(=O)CN2CCN(c3ccccn3)CC2)cc1	7	?	-14%	18
Cc1ccc(S(=O)(=O)NCC(=O)N(CC(=O)NCC2CCCO2)Cc2ccccc2Cl)cc1 (stereo not drawn)	9	-17%	10%	-8
O=C(Nc1nnc(-c2ccccc2)s1)c1ccccc1O	12	119%	121%	30
COc1ccccc1CNC(=O)CCSCc1cccc(Cl)c1	-3	3%	1.2µM*	-9
O=C(Nc1cccc(Cl)c1N1CCCC1)c1cccc(-c2cc3ccccc3oc2=O)c1	26*	?	55%	39
Cc1oc2cc3oc(=O)c(CCC(=O)NCCCN4CCOCC4)c(C)c3cc2c1C	+	-16%	?	27
Cc1cccc(NC(=S)NNC(=O)c2ccccc2Br)c1	20*	0%	64%	78*
